Results filed as inconclusive are left out. The source made the active and inactive calls. The call rests on the fitted dose curve; in most records, active means well fitted curve in the direction sought with a large enough effect; inconclusive means small, poorly fitted or top-dose-only effect, or another doubt; inactive means no such curve, though single readings can be large; an effect the other way counts as inactive or inconclusive.
What was measured:
[1] = Quantitative highthroughput screen to assess conditional lethalithy of NOMO1 cells grown in RPMI1640 with untreated serum (RPMI+s) (AID 1963876); further: nearly all actives have a fitted effect of over 35% in size
Summary of the method: (§1)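 Each medium arm—HPLM with 10% dialyzed FBS, or RPMI1640 with 5 mM glucose and 10% untreated or dialyzed FBS—was screened against an 11-point, 3-fold compound titration for 48 h at 37 °C, with CellTiter-Glo luminescence as endpoint.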

[2] = Quantitative highthroughput screen to assess conditional lethalithy of NOMO1 cells grown in RPMI1640 with dialyzed fetal bovine serum (RPMI+ds) (AID 1963877); further: series mostly up to about 46 µM; nearly all actives have a fitted effect of over 30% in size
Summary of the method: as §1

[3] = Quantitative highthroughput screen to assess conditional lethalithy of NOMO1 cells grown in Human Plasma-Like Medium with dialyzed fetal bovine serum (HPLM+ds) (AID 1963878); further: nearly all actives have a fitted effect of over 35% in size
Summary of the method: as §1

[4] = Quantitative highthroughput screen to assess conditional lethalithy of P12 Ichikawa cells grown in Human Plasma-Like Medium with dialyzed fetal bovine serum (HPLM+ds) (AID 1963879); settings: Potency: viability; further: series mostly up to about 46 µM; nearly all actives have a fitted effect of over 35% in size
Summary of the method: as §1

[5] = Quantitative highthroughput screen to assess conditional lethalithy of P12 Ichikawa cells grown in RPMI1640 with dialyzed fetal bovine serum (RPMI+ds) (AID 1963880); settings: Potency: P12-Ichikawa viability; further: nearly all actives have a fitted effect of over 35% in size
Summary of the method: as §1

[6] = Quantitative highthroughput screen to assess conditional lethalithy of P12 Ichikawa cells grown in RPMI1640 with untreated serum (RPMI+s) (AID 1963881); settings: Potency: viability
Summary of the method: as §1

[7] = Quantitative highthroughput screen to assess conditional lethalithy of SEM cells grown in Human Plasma-Like Medium with dialyzed fetal bovine serum (HPLM+ds) (AID 1963882)
Summary of the method: as §1

[8] = Quantitative highthroughput screen to assess conditional lethalithy of SEM cells grown in RPMI1640 with unreated serum (RPMI+s) (AID 1963883); further: nearly all actives have a fitted effect of over 35% in size
Summary of the method: as §1

[9] = Quantitative highthroughput screen to assess conditional lethalithy of SEM cells grown in RPMI1640 with dialyzed fetal bovine serum (RPMI+ds) (AID 1963884)
Summary of the method: as §1

Measured: Potency

CCN1CCN(C(=O)N[C@H](C(=O)N[C@@H]2C(=O)N3C(C(=O)O)=C(CSc4nnnn4C)CS[C@@H]23)c2ccc(O)cc2)C(=O)C1=O
inactive: all assays above

COc1cccc(N(C)C(=S)Oc2ccc3c(c2)CCCC3)n1
inactive: all assays above

OC[C@H]1O[C@@H](n2cnc3c2NC=NC[C@@H]3O)C[C@H]1O
inactive: all assays above

NC[C@@H]1O[C@@H](O[C@H]2[C@@H](O)[C@H](O[C@@H]3[C@@H](O)[C@@H](N)C[C@H](N)[C@H]3O[C@H]3O[C@H](CN)[C@@H](O)[C@@H](O)[C@H]3N)O[C@H]2CO)[C@H](N)[C@@H](O)[C@@H]1O
inactive: all assays above

CN(C)CCC=C1c2ccccc2COc2ccc(CC(=O)O)cc21
inactive: all assays above

C[C@@H]1[C@H](O)[C@@H](C)C=CC=CC=CC=CC=CC=CC=C[C@H](O[C@@H]2O[C@H](C)[C@H](O)[C@H](N)[C@@H]2O)C[C@@H]2O[C@](O)(C[C@@H](O)C[C@@H](O)[C@H](O)CC[C@@H](O)C[C@@H](O)CC(=O)O[C@H]1C)C[C@H](O)[C@@H]2C(=O)O
inactive: all assays above

From PubChem BioAssay (NCATS)
